Active and inactive are the calls of the source. Unless noted, how the calls were made is not given here.
Experiments:
[1] = HepG2 liver cancer cell viability effects, profiling panel, resazurin fluorescence, 24 h, PK04 Diversity Set (AID 1172); conditions: higher = more signal
[2] = basal S. cerevisiae growth modulation, no modifier, primary screen, OD600, strain BY4716, 24 h, basal condition (AID 1173); conditions: OD600, 24 h, higher = more signal, called active from +8 up or from −8 down
[3] = MM1S myeloma cell viability, profiling panel, resazurin fluorescence, basal, 24 h, PK04 Diversity Set (AID 1174); conditions: higher = more signal, called active from +8 up or from −8 down;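 further: MM1S multiple myeloma cell line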
[4] = target: Dihydroorotate dehydrogenase (quinone), mitochondrial (Plasmodium falciparum (isolate 3D7)) (UniProt Q08210); assay: PfDHODH enzyme inhibitors, primary screen, biochemical, C-terminal His tag, absorbance 600 nm (AID 1175); conditions: DCIP absorbance 600 nm, higher = more signal, called active from +8 up or from −8 down;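 further: recombinant parasite enzyme with a five histidine tag at its C terminus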
Chain of Dihydroorotate dehydrogenase (quinone), mitochondrial (Plasmodium falciparum (isolate 3D7)) (Q08210 whole entry, looked up): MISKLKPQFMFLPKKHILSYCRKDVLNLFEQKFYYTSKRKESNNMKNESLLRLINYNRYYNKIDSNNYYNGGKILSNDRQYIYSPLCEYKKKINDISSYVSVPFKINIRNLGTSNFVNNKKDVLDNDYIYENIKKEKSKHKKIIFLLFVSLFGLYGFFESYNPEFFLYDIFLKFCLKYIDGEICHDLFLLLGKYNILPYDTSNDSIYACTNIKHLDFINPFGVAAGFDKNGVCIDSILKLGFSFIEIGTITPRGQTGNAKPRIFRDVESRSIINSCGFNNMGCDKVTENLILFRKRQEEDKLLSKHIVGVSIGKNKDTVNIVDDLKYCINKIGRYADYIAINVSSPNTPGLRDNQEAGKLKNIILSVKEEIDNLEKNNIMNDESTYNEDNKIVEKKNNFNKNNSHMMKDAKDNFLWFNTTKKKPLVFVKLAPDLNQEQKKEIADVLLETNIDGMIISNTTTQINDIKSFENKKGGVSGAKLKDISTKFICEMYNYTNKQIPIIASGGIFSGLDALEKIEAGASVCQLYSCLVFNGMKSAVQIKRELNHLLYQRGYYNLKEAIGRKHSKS

[5] = P. aeruginosa biofilm formation inhibitors, primary screen, strain PAO1, LB-PBS medium, absorbance 600 nm (AID 1176); conditions: P. aeruginosa PAO1 growth/biofilm, A600, 12 h; higher = more signal
[6] = S. cerevisiae RM11-1a growth modifiers, primary screen, strain RM11-1a, OD600, basal, 24 h (AID 1177); conditions: OD600, 24 h, higher = more signal, called active from +8 up or from −8 down;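 further: cultures grown under basal conditions with no added stressor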
[7] = E. coli acrAB mutant growth effects, primary screen, E. coli filamentation inducers, strain DRC39, OD650, 24 h (AID 1178); conditions: higher = more signal, called active from +8 up or from −8 down;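 further: growth measured as culture turbidity by optical density at 650 nm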
[8] = E. coli acrAB mutant growth effects, primary screen, E. coli filamentation inducers, strain DRC39, OD650, 48 h (AID 1179);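 further: screen aims at cell division blockers that make cells filament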; conditions: E. coli DRC39 delta-acrAB growth, higher = more signal, called active from +8 up or from −8 down
[9] = RPMI8226 myeloma cell viability, profiling panel, resazurin fluorescence, basal, 24 h, PK04 Diversity Set (AID 1180); conditions: higher = more signal;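 further: RPMI8826 multiple myeloma cell line at 5000 cells per well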
[10] = target: E3 ubiquitin-protein ligase XIAP (Homo sapiens) (UniProt P98170); assay: XIAP binders, primary screen, biophysical, small-molecule microarray, fluorescence 635 nm (AID 1181); conditions: small-molecule microarray binding, higher = more signal;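 further: score merges 667 nm emission and signal to noise over triplicate slides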
Chain of E3 ubiquitin-protein ligase XIAP (Homo sapiens) (P98170 whole entry, looked up): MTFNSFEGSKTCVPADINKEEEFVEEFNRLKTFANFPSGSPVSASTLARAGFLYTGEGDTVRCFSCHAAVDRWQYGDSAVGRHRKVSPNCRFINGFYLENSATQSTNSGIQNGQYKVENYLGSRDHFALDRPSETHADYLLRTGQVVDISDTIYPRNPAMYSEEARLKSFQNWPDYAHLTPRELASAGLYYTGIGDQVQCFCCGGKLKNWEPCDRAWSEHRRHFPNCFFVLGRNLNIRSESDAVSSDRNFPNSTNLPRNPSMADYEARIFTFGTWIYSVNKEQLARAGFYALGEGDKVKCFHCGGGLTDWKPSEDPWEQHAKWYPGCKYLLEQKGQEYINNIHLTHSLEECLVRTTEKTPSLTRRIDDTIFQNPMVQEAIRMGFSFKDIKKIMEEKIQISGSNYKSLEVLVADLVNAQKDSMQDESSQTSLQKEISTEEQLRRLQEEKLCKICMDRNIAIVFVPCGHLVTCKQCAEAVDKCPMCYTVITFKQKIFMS

[11] = tested on: XIP peptide (Xip251-270) binding; assay: small-molecule binders of XIP peptide, primary screen, biochemical, small-molecule microarray, fluorescence 635/667 nm, 0.1 µg/mL protein (AID 1182); conditions: fluorescent protein binding, 635 nm, higher = more signal, called active from +8 up or from −8 down
XIP peptide (Xip251-270) = assay: small-molecule binders of XIP peptide, primary screen, biochemical, small-molecule microarray, fluorescence 635/667 nm, 0.5 µg/mL protein (AID 1183); conditions: small-molecule microarray binding, fluorescence 635 nm; higher = more signal
[12] = Plasmodium falciparum growth inhibition, primary screen, strain 3D7, DAPI fluorescence, 100 nL (AID 1184);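 further: parasites grown inside human red blood cells in medium with human serum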; conditions: P. falciparum 3D7 growth, 3 d, higher = more signal
[13] = target: Homeobox protein Hox-A13 (Mus musculus) (UniProt Q62424); assay: inhibitors of HoxA13-DNA binding, primary screen, biochemical, fluorescence polarization, labeled oligonucleotide (AID 1185); conditions: 15 min, higher = more signal, called active from +8 up or from −8 down
Chain of Homeobox protein Hox-A13 (Mus musculus) (Q62424 whole entry, looked up): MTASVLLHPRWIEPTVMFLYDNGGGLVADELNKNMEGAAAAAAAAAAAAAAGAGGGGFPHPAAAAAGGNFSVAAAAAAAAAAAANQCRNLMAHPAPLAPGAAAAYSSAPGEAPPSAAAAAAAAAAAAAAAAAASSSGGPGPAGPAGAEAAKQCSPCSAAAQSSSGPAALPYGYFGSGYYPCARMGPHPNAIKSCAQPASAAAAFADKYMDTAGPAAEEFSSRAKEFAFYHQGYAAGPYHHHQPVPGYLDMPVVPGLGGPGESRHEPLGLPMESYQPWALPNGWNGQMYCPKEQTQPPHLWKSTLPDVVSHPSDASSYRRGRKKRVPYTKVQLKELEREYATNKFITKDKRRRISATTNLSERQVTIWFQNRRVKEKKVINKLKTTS

[14] = inhibitors of hydroxyurea-induced Chk1 phosphorylation, primary screen, imaging, HeLa, phospho-Chk1 antibody, percent positive cells (AID 1186); conditions: hydroxyurea-induced phospho-Chk1 immunofluorescence imaging, higher = more signal
[15] = inhibitors of hydroxyurea-induced Chk1 phosphorylation, primary screen, imaging, HeLa, phospho-Chk1 nuclear intensity (AID 1187); conditions: hydroxyurea-induced phospho-Chk1 immunofluorescence imaging, higher = more signal

Row | SMILES | z-score [1] | z-score [2] | z-score [3] | composite z-score [4] | z-score [5] | z-score [6] | z-score [7] | z-score [8] | z-score [9] | composite z-score [10] | composite z-score [11] | composite z-score (XIP peptide (Xip251-270)) | z-score [12] | z-score [13] | z-score [14] | z-score [15]
1 | COCCCNC(=O)[C@@H]1c2ccccc2C(=O)N(C(C)C)[C@H]1c1ccc(CO)cc1 | -0.388 | 0.214 (inactive) | 0.054 (inactive) | 0.367 (inactive) | 0.168 (inactive) | 1.03 (inactive) | 0.0099 (inactive) | -0.525 (inactive) | -0.0303 | -0.127 | 0.147 (inactive) | -0.0343 | -0.324 | -1.03 (inactive) | -0.244 (inactive) | -0.504 (inactive)
2 | C=CCNC(=O)[C@@H]1[C@H]2C(=O)O[C@H](c3ccccc3)[C@H](c3ccccc3)N2[C@H](c2ccc(OCCO)cc2)[C@@]12C(=O)N(C(=O)OCCOC)c1ccc(C#Cc3ccc(OC)cc3)cc12 | -0.0068 | 1.21 (inactive) | 0.279 (inactive) | -0.0464 (inactive) | 2.08 (inactive) | 2.57 (inactive) | -0.709 (inactive) | -0.73 (inactive) | 0.725 | 0.102 | 0.448 (inactive) | 0.589 | -2.07 | -0.573 (inactive) | 0.0644 (inactive) | 0.22 (inactive)
3 | COC(=O)[C@@]1(Cc2ccccc2)[C@H]2c3cc(C(=O)N(C)C)n(Cc4ccc(C)o4)c3C[C@H]2CN1C(=O)c1ccccc1 | -0.98 | 1.51 (inactive) | -3.41 (inactive) | -2.93 (inactive) | 3.55 (inactive) | 1.25 (inactive) | -0.513 (inactive) | -1.08 (inactive) | -3.13 | 0.696 | 0.681 (inactive) | -0.523 | -1.81 | 0.0385 (inactive) | 1.19 (inactive) | 0.841 (inactive)
4 | CC1CC/C=C\[C@H]2OC34C=CCN(c5ccc(Cl)cc5)C(=O)[C@H]3N(C(C)CO)C(=O)[C@]4(C)C2C(=O)O1 (stereo not given in full) | 0.66 | -0.876 (inactive) | 0.535 (inactive) | 0.291 (inactive) | -0.428 (inactive) | 0.33 (inactive) | 1.31 (inactive) | 1.48 (inactive) | 0.555 | 0.3 | -0.103 (inactive) | -0.279 | -0.111 | -4.76 (inactive) | 0.558 (inactive) | -0.11 (inactive)
5 | C=C(COC)/C(=C/C[C@H](OC(=O)c1ccncc1)c1ccc(CO)o1)c1cnc2ccccc2c1 | -0.338 | 0.107 (inactive) | -0.117 (inactive) | -7.5 (inactive) | 0.449 (inactive) | 0.158 (inactive) | -0.305 (inactive) | -0.343 (inactive) | 0.0987 | -0.121 | 1.02 (inactive) | 0.447 | 0.834 | -5.63 (inactive) | -0.429 (inactive) | -0.442 (inactive)
6 | COCCOC(=O)N1C(=O)[C@@]2(c3cc(C#CCCO)ccc31)[C@H](C(=O)Nc1nc3ccccc3s1)[C@H]1C(=O)O[C@H](c3ccccc3)[C@H](c3ccccc3)N1[C@@H]2c1ccc(O)cc1 | -0.0461 | 1.26 (inactive) | -0.159 (inactive) | 1.35 (inactive) | 0.325 (inactive) | 1.52 (inactive) | -0.356 (inactive) | -1.07 (inactive) | -0.358 | -0.105 | 3.02 (inactive) | 0.765 | -1.45 | -3.01 (inactive) | -0.225 (inactive) | -0.445 (inactive)
7 | CC1CC/C=C\[C@H]2OC34C=CCN(C(C)(C)C)C(=O)[C@H]3N(CCCCCO)C(=O)[C@@H]4C2C(=O)O1 (stereo not given in full) | -0.643 | 0.349 (inactive) | 0.285 (inactive) | 0.797 (inactive) | 0.121 (inactive) | -0.202 (inactive) | 0.338 (inactive) | 0.338 (inactive) | 0.0992 | -0.102 | 0.28 (inactive) | -0.48 | -0.375 | -4.58 (inactive) | 0.139 (inactive) | 0.408 (inactive)
8 | CCCC[C@@H](O)C1=C(COc2ccccc2)C[C@H]2C(=O)N(Cc3ccccc3)C(=O)[C@H]2[C@H]1CO | -0.78 | -1.66 (inactive) | -0.857 (inactive) | -4.48 (inactive) | -0.508 (inactive) | 0.743 (inactive) | -0.0552 (inactive) | 0.218 (inactive) | -0.301 | -0.0118 | -0.243 (inactive) | 0.374 | 0.131 | -7.37 (inactive) | -0.782 (inactive) | -0.513 (inactive)
9 | CCN(CC)c1ccc(N2CC=CC34O[C@@H]5/C=C\CCCOC(=O)C5[C@H]3C(=O)N(C(C)CO)[C@@H]4C2=O)cc1 (stereo not given in full) | 0.242 | -0.566 (inactive) | 0.516 (inactive) | -2.25 (inactive) | -0.14 (inactive) | -0.355 (inactive) | 1.9 (inactive) | 1.92 (inactive) | 0.778 | 0.115 | -0.322 (inactive) | 0.213 | 0.226 | -5.97 (inactive) | 0.296 (inactive) | 0.804 (inactive)
10 | CC(C)C(O)C1C=CC2C(=O)N(c3ccccc3)C(=O)C2N1Nc1ccccc1 (stereo not given) | -0.196 | -2.05 (inactive) | -0.302 (inactive) | -0.85 (inactive) | 0.835 (inactive) | 0.334 (inactive) | 0.562 (inactive) | 0.376 (inactive) | -0.825 | 0.123 | 1.33 (inactive) | 0.852 | -0.752 | -4.18 (inactive) | 0.436 (inactive) | 0.581 (inactive)

From PubChem BioAssay
